Source: PubChem BioAssay (NCI)
About 83,000 compounds went through this panel and 20% of them were active in at least one assay; those are over-represented in the sample as a whole.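 Results are percent growth after 48 hours of single-concentration exposure. 100 means growth as in untreated cells, lower positive values show inhibition; negative values down to -100 show cell death.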 Values without a mark were called inactive. Activity calls are given as the source filed them. How the source made its calls: active means growth percent below 10; inactive means the rest.

Legend:
Assay in all cases: NCI-60 one-dose screen, 48 h (100 = growth as untreated, 0 = no growth, -100 = all killed)
Conditions in all cases: 10 µM unless noted
T-47D breast = tested on: T-47D breast
BT-549 breast = tested on: BT-549 breast
MDA-MB-435 melanoma = tested on: MDA-MB-435 melanoma
SW-620 colon = tested on: SW-620 colon
MCF7 breast = tested on: MCF7 breast
HCT-116 colon = tested on: HCT-116 colon
HCC-2998 colon = tested on: HCC-2998 colon
KM12 colon = tested on: KM12 colon

Structure (SMILES) | growth (T-47D breast) | growth (BT-549 breast) | growth (MDA-MB-435 melanoma) | growth (SW-620 colon) | growth (MCF7 breast) | growth (HCT-116 colon) | growth (HCC-2998 colon) | growth (KM12 colon)
COc1ccc(Nc2nc(N)nc3c(=O)[nH]ccc23)cc1 | 96.6% | 102% | 113% | 99.5% | 79.7% | 83.7% | 107% | 104%
Oc1c(C(Nc2ccccc2Br)c2ccccc2)ccc2cccnc12 (centres undefined) | 29.9% | 28.3% | 35.7% | 33.7% | 21% | 20% | 30.1% | 32.3%
COc1cc(Cl)cc(-c2nn(C(=O)NCCN3CCOCC3)cc2-c2ccncc2)c1 | 57.4% | 115% | 2.37% (active) | 57.5% | 28.1% | 51.3% | 88.6% | 61.7%
COc1ccc(-n2c(COc3ccc(F)cc3)n[nH]c2=S)cc1 | 101% | 181% | 105% | 104% | 107% | 101% | 113% | 110%
CN(C)c1nc(-c2cccs2)n2nc(-c3ccco3)cc2n1 | 53.5% | 94% | 104% | 96.7% | 36.3% | 91.4% | 93.9% | 81.4%
CCCCCCCCN(CCCCCCCC)C(=O)CCl | 89.7% | 98.5% | 108% | 104% | 99.6% | 90.8% | 103% | 112%
Cc1ccccc1C1CC(=O)c2ccccc2C1C (centres undefined) | 107% | 131% | 91.3% | 99.2% | 115% | 95.3% | 104% | 107%
COc1cc2ncnc(Nc3ccc(S(=O)(=O)Nc4cc(C)on4)cc3)c2cc1OCCCN1CCN(c2ccc([N+](=O)[O-])cc2)CC1 | 102% | 109% | 103% | 105% | 106% | 109% | 111% | 106%
CCOC(=O)C1=C(C)NC(=S)NC1c1ccccc1 (centres undefined) | 96.2% | 110% | 102% | 97.3% | 99.7% | 103% | 110% | 101%
O=C(O)C(CCc1ccccc1)NCc1ccccc1 (centres undefined) | 96.3% | 47.4% | 104% | 102% | 95.3% | 90.7% | 97.2% | 100%
Cc1ccc(C)c2c1SC1=NNC(Oc3ccc(Cl)cc3)=C(C#N)C(=N)N12 | 84.4% | 107% | 113% | 104% | 89.5% | 108% | 105% | 109%
CCN1C(=O)N(CC)C2C1NC(=O)N2/N=C/C=C/c1ccccc1 (centres undefined) | 34.2% | 52.1% | -2.78% (active) | 24.2% | 12% | 19.6% | 64.2% | 23.4%
CCCCCN(CCCCC)C(=O)C(CCC(=O)O)NC(=O)c1ccc(Cl)c(Cl)c1 (centres undefined) | 102% | 132% | 112% | 106% | 96.7% | 112% | 113% | 114%
N#Cc1ccc(-c2ccc(-c3cccs3)o2)cc1F | 23.7% | 78% | 94.8% | 98.5% | 26.4% | 64.5% | 91.5% | 83.2%
CCN(CC)CCNC(=O)n1cc(-c2ccncc2)c(-c2ccc(Cl)c(OC)c2)n1 | 69.2% | 96.3% | 97.2% | 113% | 85.9% | 84% | 99% | 103%
COc1cc(C2CC(c3ccc(Cl)cc3)=NN2C(C)=O)ccc1Oc1ccnc2cc(Cl)ccc12 (centres undefined) | 53.9% | 92% | 62% | 66.3% | 42.5% | 24.5% | 59.4% | 73.5%
O=C(Nc1cccc(C2=NCCN2)c1)c1ccc(N=Nc2ccc(C(=O)Nc3cccc(C4=NCCN4)c3)cc2)cc1 | 46.5% | 69.1% | 47.9% | 70.7% | 62.4% | 53.1% | 79.4% | 72.8%
ClCc1c(Cl)c(Cl)c(Cl)c(CCl)c1Cl | -71.5% (active) | 87.5% | 52.2% | -82.2% (active) | -4.94% (active) | -76.8% (active) | 88.6% | 24.8%
CCCC(CCC)(C(N)=O)C(=O)O | 111% | 98.7% | 102% | 103% | 109% | 102% | 100% | 106%
CCc1onc(-c2ccc(OC)cc2)c1-c1ccccc1OCCN(CC)CC | 91.7% | 81.1% | 90.5% | 94.7% | 95.6% | 70.9% | 80.8% | 93.1%
Cc1cc(-c2ccccc2)on1 | 96% | 119% | 107% | 109% | 106% | 101% | 111% | 106%
CC(C)(c1ccccc1)c1cc(O)c(C(C)(C)c2ccccc2)cc1O | -0.998% (active) | 20.6% | 35.1% | 31.3% | 12.3% | 9.74% (active) | 61% | 19.4%
CC(C)CC1NC(=O)C(CC(C)C)N(CO)C1=O (centres undefined) | 96.5% | 101% | 111% | 112% | 92.7% | 98.8% | 102% | 110%
COC(=O)[C@@H](Cc1c[nH]c2ccccc12)NC(=O)/C=C/c1ccccc1 | 32.2% | -0.499% (active) | -84.3% (active) | 27.5% | 19.6% | 16.8% | 66% | 27.3%
CC(=O)OC[C@H]1O[C@@H](n2c(=O)cc(N)[nH]c2=O)C(OC(C)=O)[C@@H]1OC(C)=O (some centres undefined) | 96% | 92.8% | 101% | 107% | 94.9% | 103% | 106% | 111%
COc1ccc(-c2cc(-c3ccc(OC)cc3)c3sc(=O)[nH]c3n2)cc1 | 78.6% | 92.9% | 107% | 95.9% | 87.4% | 96.8% | 98.7% | 93.9%
NC(=O)c1ccc[n+](Cc2ccccc2)c1 | 106% | 118% | 98.2% | 102% | 103% | 99.9% | 102% | 102%
Fc1ccc(-c2cnc3nonc3n2)c(F)c1 | 80.8% | 91.6% | 84.4% | 97% | 85% | 96.9% | 93.5% | 82.9%
